This passage reports residual activity results from ChEMBL document CHEMBL2218924, “A broad activity screen in support of a chemogenomic map for kinase signalling research and drug discovery” (Biochem J, 2013).

Assay [1] concerns the target T1, Dual specificity mitogen-activated protein kinase kinase 6 (Homo sapiens) (UniProt P52564).
T1 sequence (whole entry): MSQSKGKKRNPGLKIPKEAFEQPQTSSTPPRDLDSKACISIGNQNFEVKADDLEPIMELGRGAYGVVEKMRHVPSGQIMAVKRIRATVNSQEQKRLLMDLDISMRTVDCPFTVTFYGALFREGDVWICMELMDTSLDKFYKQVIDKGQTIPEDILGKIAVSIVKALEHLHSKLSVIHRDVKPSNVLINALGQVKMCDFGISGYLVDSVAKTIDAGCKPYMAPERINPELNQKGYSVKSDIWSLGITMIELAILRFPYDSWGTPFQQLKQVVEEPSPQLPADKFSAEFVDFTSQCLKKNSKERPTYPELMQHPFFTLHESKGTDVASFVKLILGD
Particulars: at 1 µM.

In assay [2] the target is T1, Dual specificity mitogen-activated protein kinase kinase 6 (Homo sapiens). Particulars: at 10 µM.
Assay [3] addresses T2, Dual specificity mitogen-activated protein kinase kinase 7 (Homo sapiens) (UniProt O14733).
T2 sequence (whole entry): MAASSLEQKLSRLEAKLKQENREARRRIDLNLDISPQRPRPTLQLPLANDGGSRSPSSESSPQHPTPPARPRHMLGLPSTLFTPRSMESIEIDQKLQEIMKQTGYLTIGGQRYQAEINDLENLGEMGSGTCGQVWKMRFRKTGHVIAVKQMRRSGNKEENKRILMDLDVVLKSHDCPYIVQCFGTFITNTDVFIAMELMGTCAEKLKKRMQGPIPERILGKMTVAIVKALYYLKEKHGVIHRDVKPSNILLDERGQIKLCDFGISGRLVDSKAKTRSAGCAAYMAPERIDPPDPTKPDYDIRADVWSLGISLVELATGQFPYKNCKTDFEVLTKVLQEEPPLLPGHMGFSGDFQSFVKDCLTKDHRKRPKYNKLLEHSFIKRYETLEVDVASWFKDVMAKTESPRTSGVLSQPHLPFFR
Particulars: at 1 µM.

Assay [4] addresses T2, Dual specificity mitogen-activated protein kinase kinase 7 (Homo sapiens). Particulars: at 10 µM.
The target of assay [5] is Myosin light chain kinase, smooth muscle (Homo sapiens) (UniProt Q15746). Particulars: at 1 µM.
The target is the same in assay [6]. Particulars: at 10 µM.
Assay [7] concerns the target Mitogen-activated protein kinase kinase kinase 9 (Homo sapiens) (UniProt P80192). Particulars: at 1 µM.
Assay [8] has the same target. Particulars: at 10 µM.
In assay [9] the target is Serine/threonine-protein kinase MRCK alpha (Homo sapiens) (UniProt Q5VT25). Particulars: at 1 µM.
Assay [10] shares this target. Particulars: at 10 µM.
The target of assay [11] is Serine/threonine-protein kinase MRCK beta (Homo sapiens) (UniProt Q9Y5S2). Particulars: at 1 µM.
Assay [12] shares this target. Particulars: at 10 µM.
Assay [13] concerns the target Ribosomal protein S6 kinase alpha-5 (Homo sapiens) (UniProt O75582). Particulars: at 1 µM.
Assay [14] shares this target. Particulars: at 10 µM.
Assay [15] concerns the target Ribosomal protein S6 kinase alpha-4 (Homo sapiens) (UniProt O75676). Particulars: at 1 µM.
The target is the same in assay [16]. Particulars: at 10 µM.
The target in assay [17] is SRSF protein kinase 3 (Homo sapiens) (UniProt Q9UPE1). Particulars: at 1 µM.
Assay [18] shares this target. Particulars: at 10 µM.
Assay [19] has as its target T3, Serine/threonine-protein kinase 4 (Homo sapiens) (UniProt Q13043).
T3 sequence (whole entry): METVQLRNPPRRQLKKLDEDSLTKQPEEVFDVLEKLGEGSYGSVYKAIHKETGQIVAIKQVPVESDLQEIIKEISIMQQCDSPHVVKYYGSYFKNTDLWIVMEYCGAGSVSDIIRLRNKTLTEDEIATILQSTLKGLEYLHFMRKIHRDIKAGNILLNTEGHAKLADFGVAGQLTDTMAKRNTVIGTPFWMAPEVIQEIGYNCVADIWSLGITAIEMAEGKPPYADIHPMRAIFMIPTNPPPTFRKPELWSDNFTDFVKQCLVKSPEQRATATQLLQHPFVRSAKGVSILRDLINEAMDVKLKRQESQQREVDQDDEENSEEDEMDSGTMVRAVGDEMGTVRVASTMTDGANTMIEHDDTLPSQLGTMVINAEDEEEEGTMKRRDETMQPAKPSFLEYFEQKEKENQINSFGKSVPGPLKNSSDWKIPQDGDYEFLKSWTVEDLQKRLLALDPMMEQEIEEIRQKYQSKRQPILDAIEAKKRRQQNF
Particulars: at 1 µM.

Assay [20] deals with T3, Serine/threonine-protein kinase 4 (Homo sapiens). Particulars: at 10 µM.

Serine/threonine-protein kinase MRCK alpha (Homo sapiens), sequence (Q5VT25 whole entry): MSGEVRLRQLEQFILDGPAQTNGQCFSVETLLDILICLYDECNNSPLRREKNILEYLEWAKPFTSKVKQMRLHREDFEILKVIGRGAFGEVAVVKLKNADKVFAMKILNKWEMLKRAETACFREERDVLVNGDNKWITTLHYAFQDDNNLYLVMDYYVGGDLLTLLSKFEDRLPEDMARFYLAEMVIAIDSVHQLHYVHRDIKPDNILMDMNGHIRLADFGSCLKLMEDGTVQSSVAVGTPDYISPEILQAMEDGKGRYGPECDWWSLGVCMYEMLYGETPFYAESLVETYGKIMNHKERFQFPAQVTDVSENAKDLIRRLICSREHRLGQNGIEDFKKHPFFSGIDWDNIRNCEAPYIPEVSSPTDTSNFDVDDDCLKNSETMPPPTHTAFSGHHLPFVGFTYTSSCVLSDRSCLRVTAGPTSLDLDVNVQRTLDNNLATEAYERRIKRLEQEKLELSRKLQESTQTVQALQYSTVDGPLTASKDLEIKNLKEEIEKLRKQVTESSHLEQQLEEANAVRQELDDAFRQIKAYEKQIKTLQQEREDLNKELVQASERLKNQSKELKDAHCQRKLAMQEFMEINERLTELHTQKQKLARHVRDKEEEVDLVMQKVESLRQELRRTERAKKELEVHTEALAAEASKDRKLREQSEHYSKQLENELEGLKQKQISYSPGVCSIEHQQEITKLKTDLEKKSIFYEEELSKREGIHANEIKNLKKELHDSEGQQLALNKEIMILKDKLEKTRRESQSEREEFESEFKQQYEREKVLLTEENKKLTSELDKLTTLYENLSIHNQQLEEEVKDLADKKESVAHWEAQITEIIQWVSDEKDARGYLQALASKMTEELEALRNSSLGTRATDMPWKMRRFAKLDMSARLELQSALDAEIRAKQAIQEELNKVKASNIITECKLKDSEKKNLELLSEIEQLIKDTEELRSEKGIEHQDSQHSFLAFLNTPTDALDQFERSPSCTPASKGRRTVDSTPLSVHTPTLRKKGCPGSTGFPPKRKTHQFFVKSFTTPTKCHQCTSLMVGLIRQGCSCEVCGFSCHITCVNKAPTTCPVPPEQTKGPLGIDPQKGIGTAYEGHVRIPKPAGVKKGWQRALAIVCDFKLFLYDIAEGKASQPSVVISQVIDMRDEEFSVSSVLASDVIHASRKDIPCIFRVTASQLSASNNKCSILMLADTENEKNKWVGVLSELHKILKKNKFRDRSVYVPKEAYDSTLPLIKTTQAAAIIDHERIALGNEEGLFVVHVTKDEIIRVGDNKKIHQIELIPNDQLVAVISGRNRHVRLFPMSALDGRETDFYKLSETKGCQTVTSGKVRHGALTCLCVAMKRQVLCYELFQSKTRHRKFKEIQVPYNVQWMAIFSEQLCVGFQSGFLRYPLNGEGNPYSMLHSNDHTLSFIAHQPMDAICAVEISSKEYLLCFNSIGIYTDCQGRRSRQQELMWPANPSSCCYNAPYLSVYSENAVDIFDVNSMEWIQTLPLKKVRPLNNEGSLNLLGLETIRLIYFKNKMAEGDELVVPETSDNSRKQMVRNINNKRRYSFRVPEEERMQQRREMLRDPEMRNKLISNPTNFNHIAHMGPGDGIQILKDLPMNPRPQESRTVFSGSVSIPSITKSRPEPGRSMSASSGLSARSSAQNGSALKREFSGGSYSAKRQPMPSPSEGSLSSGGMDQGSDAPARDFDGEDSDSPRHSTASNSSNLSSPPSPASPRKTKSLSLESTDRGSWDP
Ribosomal protein S6 kinase alpha-4 (Homo sapiens), sequence (O75676 whole entry, looked up): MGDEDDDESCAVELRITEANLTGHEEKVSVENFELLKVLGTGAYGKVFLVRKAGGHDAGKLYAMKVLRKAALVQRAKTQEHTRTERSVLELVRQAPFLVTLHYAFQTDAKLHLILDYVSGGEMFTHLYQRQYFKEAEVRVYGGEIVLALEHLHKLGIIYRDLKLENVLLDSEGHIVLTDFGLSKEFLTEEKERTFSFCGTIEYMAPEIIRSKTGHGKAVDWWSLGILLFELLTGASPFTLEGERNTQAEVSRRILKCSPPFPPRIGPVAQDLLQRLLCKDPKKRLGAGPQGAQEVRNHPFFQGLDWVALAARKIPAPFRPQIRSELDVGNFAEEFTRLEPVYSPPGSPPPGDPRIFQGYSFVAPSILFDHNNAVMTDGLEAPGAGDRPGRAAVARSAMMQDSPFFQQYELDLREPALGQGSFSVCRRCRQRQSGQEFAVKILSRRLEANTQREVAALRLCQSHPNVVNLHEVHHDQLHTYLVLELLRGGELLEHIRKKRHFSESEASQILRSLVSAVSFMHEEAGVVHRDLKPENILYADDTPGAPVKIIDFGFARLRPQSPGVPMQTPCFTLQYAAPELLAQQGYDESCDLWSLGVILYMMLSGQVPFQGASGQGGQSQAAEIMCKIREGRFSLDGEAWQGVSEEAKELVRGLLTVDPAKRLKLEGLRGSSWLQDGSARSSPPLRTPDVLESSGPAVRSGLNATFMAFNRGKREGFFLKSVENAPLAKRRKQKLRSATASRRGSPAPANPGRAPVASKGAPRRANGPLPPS
Ribosomal protein S6 kinase alpha-5 (Homo sapiens), sequence (O75582 whole entry, looked up): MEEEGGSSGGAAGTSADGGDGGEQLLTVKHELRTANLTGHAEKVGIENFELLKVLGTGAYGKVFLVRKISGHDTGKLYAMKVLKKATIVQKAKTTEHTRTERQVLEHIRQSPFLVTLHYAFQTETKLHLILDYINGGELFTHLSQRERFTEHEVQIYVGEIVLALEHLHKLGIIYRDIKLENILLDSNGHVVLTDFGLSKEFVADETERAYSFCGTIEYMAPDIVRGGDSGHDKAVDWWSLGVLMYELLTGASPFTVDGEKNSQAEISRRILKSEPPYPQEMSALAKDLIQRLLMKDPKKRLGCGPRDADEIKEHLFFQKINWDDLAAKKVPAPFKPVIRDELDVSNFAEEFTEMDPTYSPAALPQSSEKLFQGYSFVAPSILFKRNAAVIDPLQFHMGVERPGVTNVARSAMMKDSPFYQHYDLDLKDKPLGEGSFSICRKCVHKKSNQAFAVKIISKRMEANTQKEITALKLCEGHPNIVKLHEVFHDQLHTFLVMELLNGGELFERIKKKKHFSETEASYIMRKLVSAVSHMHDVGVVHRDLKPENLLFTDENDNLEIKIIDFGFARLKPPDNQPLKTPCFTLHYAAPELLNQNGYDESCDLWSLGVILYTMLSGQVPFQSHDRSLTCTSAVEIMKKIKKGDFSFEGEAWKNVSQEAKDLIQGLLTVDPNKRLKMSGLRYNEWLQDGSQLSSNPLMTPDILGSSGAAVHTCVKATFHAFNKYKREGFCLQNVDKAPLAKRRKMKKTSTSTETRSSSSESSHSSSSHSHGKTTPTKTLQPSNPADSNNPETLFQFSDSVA
SRSF protein kinase 3 (Homo sapiens), sequence (Q9UPE1 whole entry): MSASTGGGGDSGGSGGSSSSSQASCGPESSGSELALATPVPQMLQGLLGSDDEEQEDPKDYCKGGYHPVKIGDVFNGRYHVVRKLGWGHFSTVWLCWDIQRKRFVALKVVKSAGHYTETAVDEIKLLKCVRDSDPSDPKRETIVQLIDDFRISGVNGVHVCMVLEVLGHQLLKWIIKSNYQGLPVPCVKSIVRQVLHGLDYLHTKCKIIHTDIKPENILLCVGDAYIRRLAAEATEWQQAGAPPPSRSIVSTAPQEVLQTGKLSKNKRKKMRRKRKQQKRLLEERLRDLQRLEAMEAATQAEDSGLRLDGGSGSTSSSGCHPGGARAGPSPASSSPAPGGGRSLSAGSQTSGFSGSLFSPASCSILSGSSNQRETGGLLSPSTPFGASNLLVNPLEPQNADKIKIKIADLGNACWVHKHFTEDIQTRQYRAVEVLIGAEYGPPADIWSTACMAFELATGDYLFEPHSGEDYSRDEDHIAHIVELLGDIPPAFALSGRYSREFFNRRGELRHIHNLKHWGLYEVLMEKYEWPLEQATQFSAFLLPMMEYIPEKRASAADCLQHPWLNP
Mitogen-activated protein kinase kinase kinase 9 (Homo sapiens), sequence (P80192 whole entry, looked up): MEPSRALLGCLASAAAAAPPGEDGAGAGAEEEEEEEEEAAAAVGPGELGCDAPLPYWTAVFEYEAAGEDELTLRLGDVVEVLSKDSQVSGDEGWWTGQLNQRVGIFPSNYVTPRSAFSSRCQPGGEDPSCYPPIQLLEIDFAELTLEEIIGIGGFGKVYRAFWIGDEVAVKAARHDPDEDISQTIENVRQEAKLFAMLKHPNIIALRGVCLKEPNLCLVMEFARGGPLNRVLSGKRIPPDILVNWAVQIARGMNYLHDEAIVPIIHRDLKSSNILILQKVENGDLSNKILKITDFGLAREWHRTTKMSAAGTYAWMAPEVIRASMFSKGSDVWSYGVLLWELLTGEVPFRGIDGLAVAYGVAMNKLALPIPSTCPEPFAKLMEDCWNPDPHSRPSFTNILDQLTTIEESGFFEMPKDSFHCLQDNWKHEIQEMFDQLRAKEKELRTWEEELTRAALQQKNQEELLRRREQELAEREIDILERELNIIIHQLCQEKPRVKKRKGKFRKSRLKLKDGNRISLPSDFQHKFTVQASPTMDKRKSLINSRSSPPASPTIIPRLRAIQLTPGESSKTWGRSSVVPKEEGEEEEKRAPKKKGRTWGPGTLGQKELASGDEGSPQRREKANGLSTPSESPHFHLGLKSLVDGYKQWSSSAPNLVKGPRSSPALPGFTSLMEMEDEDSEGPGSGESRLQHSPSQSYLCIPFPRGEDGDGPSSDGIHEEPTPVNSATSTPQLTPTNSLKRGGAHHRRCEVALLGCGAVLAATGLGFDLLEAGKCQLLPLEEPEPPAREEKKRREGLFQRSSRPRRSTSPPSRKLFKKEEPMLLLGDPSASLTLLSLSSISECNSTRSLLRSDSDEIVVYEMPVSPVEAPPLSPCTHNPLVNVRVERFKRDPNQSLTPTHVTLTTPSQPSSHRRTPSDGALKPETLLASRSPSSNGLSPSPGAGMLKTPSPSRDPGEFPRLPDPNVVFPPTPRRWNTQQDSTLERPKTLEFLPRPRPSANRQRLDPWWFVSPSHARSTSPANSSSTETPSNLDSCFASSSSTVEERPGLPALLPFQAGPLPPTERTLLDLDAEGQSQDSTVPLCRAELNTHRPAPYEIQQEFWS

Consider `O=Nc1c(-c2c(O)[nH]c3ccccc23)[nH]c2ccccc12`, for which the residual activity in assay [1] worked out at 63%; in assay [2] it was 40%; in assay [3] it was 52%; in [4], 7%; in [5], 46%; in [6] it was 13%. For the same compound, the residual activity worked out at 6% in [7]; 1% in assay [8]; 142% in assay [9]; 135% in assay [10]; 106% in [11]; 103% in assay [12]. The residual activity in assay [13] turned out to be 61%; in assay [14], 21%; in [15], 32%; in assay [16] it was 4%; in [17] it was 85%; in [18], 46%. For the same compound, the residual activity in [19] came out at 8%; in assay [20] it was 2%.

In the case of `Oc1ccc(Nc2nc(-c3ccc(Cl)cc3)cs2)cc1`, the residual activity came to 82% in [1]; 52% in assay [2]; 91% in assay [3]; 93% in assay [4]; 118% in assay [5]; 56% in assay [6]. For the same compound, the residual activity in assay [7] worked out at 92%; in assay [8], 36%; in assay [9], 118%; in [10], 135%; in assay [11], 111%; in assay [12] it was 129%. Moreover, the residual activity in [13] was 97%; in [14], 107%; in [15], 109%; in [16], 94%; in assay [17] it was 110%; in assay [18], 97%. For the same compound, the figures for the residual activity in assay [19] and in assay [20] were 78% and 87%, respectively.

On to `Cn1cc(/C=C2\C(=O)Nc3ccc(S(N)(=O)=O)cc32)c2ccccc21`, for which the residual activity is 69% in assay [1]; 85% in assay [2]; 89% in [3]; 59% in [4]; 63% in [5]; 82% in assay [6]. For the same compound, the residual activity was found to be 6% in [7]; 3% in [8]; 103% in assay [9]; 89% in [10]; 83% in assay [11]; 87% in assay [12]. The residual activity in [13] was 86%; in assay [14], 54%; in [15], 56%; in [16], 41%; in assay [17], 103%; in assay [18] it was 25%. Further, the residual activity turned out to be 13% in assay [19] and 11% in assay [20].

As to `O=C1NC(=O)c2c1c1c3ccccc3[nH]c1c1[nH]c3cc(Br)ccc3c21`, the residual activity was 94% in assay [1]; 87% in [2]; 87% in assay [3]; 86% in assay [4]; 27% in assay [5]; 37% in [6]. Also, the residual activity was 85% in assay [7]; 31% in [8]; 87% in assay [9]; 88% in assay [10]; 85% in [11]; 85% in assay [12]. Also, the residual activity in assay [13] was 94%; in [14], 84%; in assay [15], 87%; in assay [16], 76%; in assay [17], 92%; in assay [18], 86%. Besides, the residual activity in assay [19] worked out at 92%; in assay [20], 38%.

`Cn1cnc2cc3c(Nc4cccc(Br)c4)ncnc3cc21`: the residual activity in assay [1] worked out at 83%; in [2] it was 74%; in assay [3], 96%; in assay [4], 74%; in [5] it was 74%; in [6] it was 94%. Further, the residual activity in [7] is 64%; in assay [8] it was 40%; in [9] it was 105%; in assay [10], 87%; in assay [11], 88%; in assay [12], 92%. The residual activity in [13] turned out to be 107%; in assay [14] it was 95%; in [15] it was 102%; in assay [16], 102%; in assay [17], 101%; in assay [18], 81%. In addition, the residual activity in assay [19] came out at 97%; in assay [20], 101%.

For the compound `CC[n+]1c(/C=C/N(C)c2ccccc2)n(-c2ccccc2)c2ccc(-c3nc4ccccc4s3)cc21`, the residual activity in [1] stood at 80%; in assay [2], 133%; in [3] it was 108%; in assay [4] it was 107%; in [5], 80%; in [6], 34%. Also, the residual activity turned out to be 105% in [7]; 103% in assay [8]; 99% in assay [9]; 122% in assay [10]; 98% in [11]; 83% in assay [12]. Besides, the residual activity in assay [13] stood at 139%; in [14] it was 99%; in assay [15], 108%; in assay [16] it was 96%; in assay [17] it was 107%; in [18], 82%. Further, the residual activity amounted to 103% in assay [19] and 73% in [20].

With `CCC(=O)Nc1ccc2ncnc(Nc3cccc(Br)c3)c2c1`, the residual activity in [1] came to 77%; in [2] it was 108%; in assay [3], 94%; in assay [4] it was 89%; in [5], 68%; in assay [6], 82%. The residual activity in [7] stood at 89%; in [8], 78%; in assay [9] it was 109%; in [10], 101%; in assay [11], 89%; in [12] it was 77%. The residual activity in [13] worked out at 113%; in [14], 112%; in assay [15] it was 94%; in [16], 116%; in assay [17], 94%; in assay [18] it was 84%. Besides, the figures for the residual activity in assay [19] and in [20] were 91% and 95%, respectively.
